Laboratory results published in PubChem BioAssay (NCI).
“And” between values parts separate entries of the source, which are not always exact repeats. Identical values can stand only once. This is part of a sample that, as a whole, favours compounds with a hit. Of some 83,000 tested, about 20% had one in any assay.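 For each line, cells grew in 96-well plates with the test compound present at a single concentration for 48 hours.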 A number with no mark means an inactive call. The source made the active and inactive calls. The calls were made as follows: active = growth percent below 10; inactive = the rest.

tested on: MDA-MB-468 breast; assay: NCI-60 one-dose screen, 48 h (100 = growth as untreated, 0 = no growth, -100 = all killed); conditions: 10 µM unless noted

Compound | growth
COc1ccc(C2=CC(c3cc(OC)c(OC)c(OC)c3)n3ncnc3N2)cc1 (stereo not given) | 32.2%
CN1CCC2(CC1)N=C(SCC(=O)Nc1cnc3ccccc3c1)C(c1ccc(Br)cc1)=N2 | -43.8% (active)
Cn1c2ccccc2c2ccccc21 | 101%
CNC(=O)CCN1CCN(CC/C=C2\c3ccccc3Sc3ccc(Cl)cc32)CC1 | 72.5%
O=C(Cn1c(-c2ccc([N+](=O)[O-])cc2)nc2ccccc21)NNC(=O)c1cccnc1 | -12.6% (active)
N#Cc1c(O)c2c(c(O)c1C#N)C(=O)c1ccccc1C2=O | 7.71% (active)
Cc1ccc(NCCN(C)CC(C)O)c2c(=O)c3ccccc3sc12 (stereo not given) | 13.5%
COc1cc(OC)cc(N2C(=O)N(Cc3ccc(C(C)(C)C)cc3)c3ccccc3S2(=O)=O)c1 | 51.8%
Cc1cc(-c2cc(C)c(O)c(C)c2)cc(C)c1O | 26.1%
N#CCCc1c[nH]c2ccccc12 | 94.5%
O=C(/C=C/c1ccc(Cl)cc1)/C=C/c1cc2ccccc2[nH]c1=O | 55.9%
O=C1Nc2c(ccc(Cl)c2Cl)/C1=C\c1ccc(C(F)(F)F)cc1 | 92.8%
[2H]C([2H])([2H])Oc1cc(F)ccc1/C=C/C(=O)/C=C(/C=C/c1ccc(F)cc1OC([2H])([2H])[2H])OB(F)F | 46.1%
COC1=CC(c2ccc[nH]2)=N/C1=C\c1[nH]c(C)c(C(=O)Oc2ccccc2)c1C | -82.9% (active)
COc1ccc(-c2nc(-c3nc4ccc(C)cc4[nH]3)cc3c2[nH]c2ccccc23)cc1 | 48.8%
CN(C)C[C@@H]1CCn2cc(c3ccccc32)C2=C(C(=O)NC2=O)c2cn(c3ccccc23)CCO1 | 23.3%
CC1=C(SCCC(=O)OC(C[Se]C2=C(C)C(=O)c3ccccc3C2=O)C(=O)NCCCCCC(=O)OCc2ccccc2)C(=O)c2ccccc2C1=O (stereo not given) | 30.5%
CCOC(=O)c1cnc2ccc(Br)cc2c1Nc1cccc(S(=O)(=O)NC)c1 | 90.8%
COc1ccc(-n2cc(COc3ccc4c5ccnc(C)c5n(CC(C)C)c4c3)nn2)cc1 | 35.3%
CC/C(Cc1ccccc1)=C(\c1ccc(OCCCN(C)C)cc1)c1ccc(OC(=O)NCc2ccccc2)cc1 | 56.8%

Compound | growth
CCCCN1C(=O)/C(=c2\sc3n(c2=O)C2C(NN=3)N(CC)C(=O)N2CC)c2cc(Cl)ccc21 (stereo not given) | 56.2%
COc1ccc(NC(=O)CCCCCCNC(=O)C(O)(O)C(F)(F)F)cc1 | 31.8%
O=C(CCn1cnc2c(cc(-c3ccccc3)n2-c2ccccc2)c1=O)Nc1ccc(F)cc1 | 78%
COc1ccc(NC(=O)c2ccc(Cl)cc2Cl)cc1 | 96.5%
O=C(CCCCCNC(=O)c1cc(=O)c(O)co1)Nc1ccccc1 | 108%
O=C(O)c1cccnc1Br | 102%
O=c1c2cc(F)ccc2sc2c(NCCCN3CCCC3)nc3ccccc3c12 | -13.7% (active)
O=C(Nc1cc(C(F)(F)F)cc(C(F)(F)F)c1)c1cc(Cl)ccc1O | -24% (active) and -1.83% (active)
CCOc1cc2ncc(C#N)c(Nc3ccc(F)c(Cl)c3)c2cc1NC(=O)CC1CCSS1 (stereo not given) | -74.2% (active)
Cn1c(=O)c2c(ncn2CC[N+](C)(C)C)n(C)c1=O | 101%
COc1ccc(-n2c(C)nc3c(c(C)nn3-c3ccccc3)c2=O)cc1 | -15.7% (active)
COc1cc(/C=C/C(=O)c2cccnc2Nc2ccc(F)cc2)cc(OC)c1OC | 16.3%
COc1ccc([N+](=O)[O-])cc1OC | 108% and 101%
Cc1nc2n[nH]c(N)c2nc1C | 100%
COc1cc(-c2csc(NC(=O)Nc3ccc(Cl)c(C(F)(F)F)c3)n2)cc(OC)c1OC | -12.7% (active)
CCN1CCN(CC(=O)Nc2nc3ccc(NCc4ccc(Br)cc4)cc3s2)CC1 | 61.1%
N=C(N)c1ccc(-c2ccc(-c3ccc(Cl)cc3Cl)s2)nc1 | -13.7% (active)
OCCN1CCCCCCC1 | 101%
CCCCNC(=O)Oc1ccc(/C(=C(/CC)Cc2ccccc2)c2ccc(OCCCN(C)C)cc2)cc1 | 72.9%
O=C(CCN1CCCC1)Nc1ccc2c(Nc3ccc(Br)cc3)c3ccccc3nc2c1 | 39.5%
